# Data: ChEMBL document CHEMBL2218924, “A broad activity screen in support of a chemogenomic map for kinase signalling research and drug discovery” (Biochem J, 2013)
# Key:
# [1] = target: T1, Muscle, skeletal receptor tyrosine-protein kinase (Homo sapiens) (UniProt O15146); details: at 1 µM
# T1 sequence (whole entry): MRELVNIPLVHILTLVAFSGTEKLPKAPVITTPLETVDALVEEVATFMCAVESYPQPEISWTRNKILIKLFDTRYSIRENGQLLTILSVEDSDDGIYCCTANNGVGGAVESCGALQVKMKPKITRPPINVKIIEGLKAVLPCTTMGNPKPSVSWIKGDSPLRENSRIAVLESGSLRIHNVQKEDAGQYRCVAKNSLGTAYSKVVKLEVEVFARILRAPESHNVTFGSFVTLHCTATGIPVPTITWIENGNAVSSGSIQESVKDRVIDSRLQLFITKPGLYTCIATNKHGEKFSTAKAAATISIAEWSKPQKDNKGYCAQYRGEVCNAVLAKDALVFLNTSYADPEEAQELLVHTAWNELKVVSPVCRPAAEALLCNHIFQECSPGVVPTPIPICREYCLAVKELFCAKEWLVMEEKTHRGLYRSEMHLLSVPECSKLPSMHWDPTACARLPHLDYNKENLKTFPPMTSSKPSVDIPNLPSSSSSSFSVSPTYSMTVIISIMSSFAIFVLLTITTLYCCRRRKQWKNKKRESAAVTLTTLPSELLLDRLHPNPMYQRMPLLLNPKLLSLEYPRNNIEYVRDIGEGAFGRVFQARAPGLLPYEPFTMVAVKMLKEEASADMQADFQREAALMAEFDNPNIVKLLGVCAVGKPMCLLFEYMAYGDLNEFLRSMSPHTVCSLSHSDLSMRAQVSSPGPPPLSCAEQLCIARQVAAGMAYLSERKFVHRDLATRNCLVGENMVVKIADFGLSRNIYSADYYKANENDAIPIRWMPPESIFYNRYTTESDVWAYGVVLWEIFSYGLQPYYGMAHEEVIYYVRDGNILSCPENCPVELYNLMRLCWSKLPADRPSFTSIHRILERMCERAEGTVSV
# [2] = target: T1, Muscle, skeletal receptor tyrosine-protein kinase (Homo sapiens); details: at 10 µM
# [3] = target: T2, Serine/threonine-protein kinase Nek11 (Homo sapiens) (UniProt Q8NG66); details: at 1 µM
# T2 sequence (whole entry): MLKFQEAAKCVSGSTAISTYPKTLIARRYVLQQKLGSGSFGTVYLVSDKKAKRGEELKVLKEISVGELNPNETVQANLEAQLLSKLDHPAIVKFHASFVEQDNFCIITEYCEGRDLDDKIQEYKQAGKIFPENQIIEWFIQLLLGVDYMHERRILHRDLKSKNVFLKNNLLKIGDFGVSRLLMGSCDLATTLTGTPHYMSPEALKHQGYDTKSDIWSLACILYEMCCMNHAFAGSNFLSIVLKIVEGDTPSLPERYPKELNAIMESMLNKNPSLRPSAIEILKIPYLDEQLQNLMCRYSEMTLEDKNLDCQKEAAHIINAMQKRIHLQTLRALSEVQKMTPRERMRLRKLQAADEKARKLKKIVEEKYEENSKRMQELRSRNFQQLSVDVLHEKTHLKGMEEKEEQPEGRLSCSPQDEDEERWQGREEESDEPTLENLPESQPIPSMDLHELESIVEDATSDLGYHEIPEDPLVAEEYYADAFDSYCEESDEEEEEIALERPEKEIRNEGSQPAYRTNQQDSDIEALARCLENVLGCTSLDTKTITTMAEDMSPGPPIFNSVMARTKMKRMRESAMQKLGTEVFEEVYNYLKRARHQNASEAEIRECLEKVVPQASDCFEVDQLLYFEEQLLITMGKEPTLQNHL
# [4] = target: T2, Serine/threonine-protein kinase Nek11 (Homo sapiens); details: at 10 µM
# [5] = target: T3, Serine/threonine-protein kinase Nek2 (Homo sapiens) (UniProt P51955); details: at 1 µM
# T3 sequence (whole entry): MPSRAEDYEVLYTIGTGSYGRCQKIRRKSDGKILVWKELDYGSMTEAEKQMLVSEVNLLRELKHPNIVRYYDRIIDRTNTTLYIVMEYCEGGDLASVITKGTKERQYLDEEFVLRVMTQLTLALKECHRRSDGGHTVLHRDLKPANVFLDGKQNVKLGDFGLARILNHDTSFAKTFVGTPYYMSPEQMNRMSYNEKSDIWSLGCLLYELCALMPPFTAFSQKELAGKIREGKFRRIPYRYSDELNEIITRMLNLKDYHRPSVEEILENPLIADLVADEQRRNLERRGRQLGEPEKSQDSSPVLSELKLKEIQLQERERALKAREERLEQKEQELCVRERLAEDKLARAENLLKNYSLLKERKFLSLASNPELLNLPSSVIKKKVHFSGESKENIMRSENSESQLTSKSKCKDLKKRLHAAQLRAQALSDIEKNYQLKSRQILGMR
# [6] = target: T3, Serine/threonine-protein kinase Nek2 (Homo sapiens); details: at 10 µM
# [7] = target: T4, Serine/threonine-protein kinase Nek3 (Homo sapiens) (UniProt P51956); details: at 1 µM
# T4 sequence (whole entry): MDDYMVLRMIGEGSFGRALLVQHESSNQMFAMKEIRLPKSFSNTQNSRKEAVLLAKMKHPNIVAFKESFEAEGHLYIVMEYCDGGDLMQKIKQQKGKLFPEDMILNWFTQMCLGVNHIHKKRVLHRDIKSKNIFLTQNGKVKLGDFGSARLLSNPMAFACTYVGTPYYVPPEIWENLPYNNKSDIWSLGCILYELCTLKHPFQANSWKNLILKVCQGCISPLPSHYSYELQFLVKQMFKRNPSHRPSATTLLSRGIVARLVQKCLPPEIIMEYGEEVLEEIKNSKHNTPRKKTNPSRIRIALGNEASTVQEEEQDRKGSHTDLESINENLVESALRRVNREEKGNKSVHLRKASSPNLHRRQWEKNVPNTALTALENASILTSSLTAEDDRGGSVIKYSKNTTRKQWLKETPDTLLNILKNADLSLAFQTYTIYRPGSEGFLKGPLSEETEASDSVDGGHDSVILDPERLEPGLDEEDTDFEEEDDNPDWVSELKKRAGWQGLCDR
# [8] = target: T4, Serine/threonine-protein kinase Nek3 (Homo sapiens); details: at 10 µM
# [9] = target: Serine/threonine-protein kinase tousled-like 2 (Homo sapiens) (UniProt Q86UE8); details: at 1 µM
# Chain of Serine/threonine-protein kinase tousled-like 2 (Homo sapiens) (Q86UE8 whole entry, looked up): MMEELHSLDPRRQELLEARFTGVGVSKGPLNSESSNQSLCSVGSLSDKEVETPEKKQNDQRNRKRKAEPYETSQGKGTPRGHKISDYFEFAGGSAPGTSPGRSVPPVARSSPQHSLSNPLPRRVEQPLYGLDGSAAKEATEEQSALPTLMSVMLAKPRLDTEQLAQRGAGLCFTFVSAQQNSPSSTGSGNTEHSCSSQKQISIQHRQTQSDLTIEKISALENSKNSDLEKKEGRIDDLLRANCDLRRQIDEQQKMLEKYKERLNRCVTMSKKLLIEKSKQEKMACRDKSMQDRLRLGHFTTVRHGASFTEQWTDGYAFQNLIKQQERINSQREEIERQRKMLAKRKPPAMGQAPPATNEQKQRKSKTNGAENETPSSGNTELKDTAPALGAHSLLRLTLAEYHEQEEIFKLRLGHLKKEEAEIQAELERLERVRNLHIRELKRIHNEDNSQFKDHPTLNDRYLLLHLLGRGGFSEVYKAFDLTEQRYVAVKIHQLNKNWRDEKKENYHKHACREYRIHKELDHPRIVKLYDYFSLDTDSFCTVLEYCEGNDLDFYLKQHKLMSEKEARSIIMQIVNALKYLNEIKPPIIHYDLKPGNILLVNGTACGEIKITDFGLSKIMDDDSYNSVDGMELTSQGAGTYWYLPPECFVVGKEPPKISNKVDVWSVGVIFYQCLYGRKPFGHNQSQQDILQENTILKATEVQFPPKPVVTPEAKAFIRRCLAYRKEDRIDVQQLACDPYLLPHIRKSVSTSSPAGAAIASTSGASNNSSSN
# [10] = target: Serine/threonine-protein kinase tousled-like 2 (Homo sapiens) (UniProt Q86UE8); details: at 10 µM
SMILES,residual activity [1] [%],residual activity [2] [%],residual activity [3] [%],residual activity [4] [%],residual activity [5] [%],residual activity [6] [%],residual activity [7] [%],residual activity [8] [%],residual activity [9] [%],residual activity [10] [%]
O=C1NC(=O)c2c1c1c3ccccc3[nH]c1n1cncc21,72,55,36,34,77,63,77,86,74,58
CC(C)[C@H](CO)Nc1nc(Nc2cc(N)cc(Cl)c2)c2ncn(C(C)C)c2n1,62,10,84,48,,76,85,70,95,73
NC(=O)Nc1sc(-c2ccc(F)cc2)cc1C(N)=O,62,15,25,5,87,58,69,48,72,27
O=c1cc(N2CCNCC2)oc2c(-c3ccccc3)cccc12,92,78,104,105,84,92,101,76,,91
COc1cc2nccc(Oc3ccc(NC(=S)NC(=O)c4ccccc4C)cc3)c2cc1OC,81,56,99,87,78,82,,60,101,85
O=C1C(Cl)=C(N2C(=O)CCC2=O)C(=O)c2ccccc21,76,84,41,33,93,89,74,87,94,95
O=C1NC(=O)C(c2cn(CCCn3ccnc3)c3ccccc23)=C1Nc1ccccc1,77,65,59,44,,,110,104,44,7
Oc1cccc(-c2nc(N3CCOCC3)c3oc4ncccc4c3n2)c1,,,98,98,,,117,69,,95
CC(C)N(CCC(=O)c1ccc2ccccc2c1)Cc1ccccc1,87,79,,,81,88,,,86,80
CC(C)(C)c1nc2c3ccc(F)cc3c3c(=O)[nH]ccc3c2[nH]1,,,98,55,,102,,,,
COc1cc2c(cc1OC)-c1n[nH]c(Nc3cccc(F)c3)c1C2,,,,,82,80,114,100,,
Nc1nc(Nc2ccc(S(N)(=O)=O)cc2)nn1C(=O)c1c(F)cccc1F,,20,56,,96,70,,71,68,17
CN([C@@H](Cc1ccc(OS(=O)(=O)c2cccc3cnccc23)cc1)C(=O)N1CCN(c2ccccc2)CC1)S(=O)(=O)c1cccc2cnccc12,115,,,,,,99,99,,
N#Cc1c(NC(=O)c2cccc3ccccc23)sc2c1CCCC2,96,78,82,72,,,76,,100,96
